This note sets out measurements from PubChem BioAssay AID624330 (Southern Research Specialized Biocontainment Screening …, 2012).

In all, about 340,000 compounds went through this assay and about 2,100 (0.62%) were called active. These entries were drawn from the full list. Potency and affinity values are given separately. Values without a mark were called inactive.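 The calls were made as follows: active = first-screen hits whose inhibition reached a set limit at any dose in the follow-up dose series; inconclusive = inhibition above the set first-screen limit but never retested; inactive = the rest.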

The target of this assay is Rac GTPase-activating protein 1 (Homo sapiens) (UniProt Q9H0H5). As to the kind of experiment: blockers of MgcRacGAP-driven Rac1 GTP hydrolysis – biochemical, ADP Hunter fluorescence, primary and confirmatory, confirmation (AID 624330).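 Also: fluorescence reports GDP produced by GAP-driven GTP hydrolysis.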 As to conditions: MgcRacGAP-stimulated Rac1 GTP hydrolysis, at 30 µM, hits give high values, GST-tagged Rac1 F28L mutant substrate.
Rac GTPase-activating protein 1 (Homo sapiens), sequence (Q9H0H5 whole entry, looked up): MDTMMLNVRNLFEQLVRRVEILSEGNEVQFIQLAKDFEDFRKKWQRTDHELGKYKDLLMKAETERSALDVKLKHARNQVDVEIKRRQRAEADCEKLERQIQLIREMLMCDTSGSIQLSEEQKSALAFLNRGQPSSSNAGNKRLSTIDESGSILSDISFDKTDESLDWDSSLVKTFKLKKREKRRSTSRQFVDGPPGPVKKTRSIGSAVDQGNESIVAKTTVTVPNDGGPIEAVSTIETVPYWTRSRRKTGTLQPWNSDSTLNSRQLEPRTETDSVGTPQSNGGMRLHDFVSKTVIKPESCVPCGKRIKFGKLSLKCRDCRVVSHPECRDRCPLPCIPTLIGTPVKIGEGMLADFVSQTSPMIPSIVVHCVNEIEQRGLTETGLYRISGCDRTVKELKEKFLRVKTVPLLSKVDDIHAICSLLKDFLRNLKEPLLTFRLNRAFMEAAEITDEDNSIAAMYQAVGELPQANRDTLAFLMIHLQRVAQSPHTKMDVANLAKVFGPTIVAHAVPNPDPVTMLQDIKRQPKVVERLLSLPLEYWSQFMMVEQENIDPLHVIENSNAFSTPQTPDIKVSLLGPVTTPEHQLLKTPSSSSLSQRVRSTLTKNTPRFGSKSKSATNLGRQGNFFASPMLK
The term inhibition denotes the relative decrease from the control value, in per cent. On to `Cc1ccccc1C(=O)Nc1cc(NC(=O)c2ccccc2C)cc(C(=O)O)c1`, for which the inhibition was 10.1%.
For `O=S(=O)(c1ccc(F)cc1)c1nc(-c2ccccc2)oc1N1CCOCC1` the value was 9.44%; for `CC(=O)c1cccc(NC(=O)Cn2cnc(S(=O)(=O)N3CCCCC3)c2)c1`, 2.19%; for `CCS(=O)(=O)N1Cc2ccccc2CC1C(=O)N(C)Cc1ccc(OC)cc1OC` (stereo unspecified), 5.19%.
For `CCOc1cccc(-c2c(C(=O)N/N=C/c3ccc(C)s3)nnn2-c2nonc2N)c1` the value was 0.29%; for `COc1ccc(C2SCCN2S(=O)(=O)c2ccc(F)cc2)cc1OC` (stereo unspecified), 6.1%.
For `O=C(NCCCN1CCCC1=O)c1cccc(S(=O)(=O)N2CCN(c3ccc(F)cc3)CC2)c1` the value was 1.69%.
Consider `COc1ccc(Nc2c3ccccc3nc3ccccc23)cc1`, for which the inhibition is 17.9%.
The value for `COc1ccc(NC(=O)CSc2nc3ccccc3cc2Cc2ccccc2)cc1` was 3.45%; that for `COc1ccc2[nH]c(=O)c(CNc3ccccc3)cc2c1` was 9.73%; that for `CCOc1ccc(NCc2cc3cc(OC)ccc3[nH]c2=O)cc1` was 15.8%.
For the compound `COc1cccc(CNc2cnc3ccccc3c2)c1O`, the inhibition is 1.26%.
For `COc1ccc(C(=O)NCc2cc(C)nc3ccccc23)cc1`, the inhibition was -16.4%.
For `COc1ccc(-c2cccc([C@H]3[C@@H]4C=CCC[C@@]4(C)C(=O)N3Cc3ccccc3)c2)cc1` the value was 12.4%.
For `Cc1cccc(C(=O)Nc2cc(NC(=O)c3cccs3)ccc2C)c1` the value was 5.54%; for `CCOc1ccccc1CN1CCN(C2CCSCC2)CC1CCO` (stereo unspecified), 7.4%; for `CN(CC(=O)Nc1ccc(SC(F)F)cc1)C1CCCCC1`, 9.96%.
For `Nc1ccc2cn[nH]c2c1` the value was 2.65%.
Turning to `Nc1ccc2nc(-c3cccc(-c4nc5ccc(N)cc5[nH]4)n3)[nH]c2c1`, the inhibition is 16.5%.
The value for `COc1ccc(-c2cc(CCCC(=O)NCCc3ccc(OC)cc3OC)no2)cc1` was -0.07%.
For `Cc1sc2nc(CN3CCOCC3)nc(Cl)c2c1C` the value was 5.87%; for `Cc1sc2nc(CN3CCOCC3)nc(N3CCC(C(N)=O)CC3)c2c1C`, -3.61%.
For `CCC(=O)Nc1cccc(NC(=O)CSc2nc3c(c(=O)n(C)c(=O)n3C)n2C)c1` the value was 7.76%.
For the compound `O=C(COc1ccc2ccc(=O)oc2c1)N1CCc2ccccc21`, the inhibition is -9.6%.
The value for `CC(N=c1ccccn1C(=O)Nc1cccc(C(F)(F)F)c1)c1ccco1` (stereo unspecified) was 2.17%.
The value for `O=C(CN1CCCCC1)NN(Cc1ccccc1)c1ccccc1` was 10.1%; that for `CN1CCN(CC(=O)NN(Cc2ccccc2)c2ccccc2)CC1` was 31.6%.
As to `CCN(CC(=O)NC(=O)NCc1ccccc1)Cc1ccccc1`, the inhibition was 3.08%.
The value for `CC(C)(O)C(=O)NN(Cc1ccccc1)c1ccccc1` was 4.09%; that for `CCCc1cc(=O)[nH]c(SCC(=O)c2cc(C)n(CC3CCCO3)c2C)n1` (stereo unspecified) was 4.29%.
Take `Cc1ccc(S(=O)(=O)NC(C)C(=O)N2CCOCCOCCOCCOCC2)cc1` (stereo unspecified): the inhibition was 9.08%.
The value for `CCc1ccc(NC(=O)C2CCN(S(=O)(=O)c3ccc4c(c3)NC(=O)CO4)CC2)cc1` was -14%.
The value for `CC(C)n1c2ccccc2c2cc([N+](=O)[O-])ccc21` was 10.7%.
For `Cn1c(=O)cc(-c2ccccc2)c2ccccc21` the value was 5.87%.
Consider `COc1cc(/C=C2\C(=O)ON=C2c2ccccc2)cc(OC)c1OC`, for which the inhibition was 15%.
For `COc1cc(/C=C(/C(=O)O)c2ccc(-c3ccccc3)cc2)cc(OC)c1OC` the value was 7.82%.
For `Cn1c(-c2ccccc2)cc(=O)c2ccccc21` the value was 12.4%; for `O=C1/C(=C/c2ccc([N+](=O)[O-])cc2)C=C(c2ccccc2)N1c1ccccc1`, 15.2%; for `CC(=O)Nc1ccc(NC(=O)CSc2nnc(-c3cccs3)n2C)cc1`, 5.9%.
For `O=C(/C=C/c1cccc([N+](=O)[O-])c1)NCc1ccccc1` the value was 2.96%; for `CCCCOc1cccc(/C=C(\C#N)C(=O)NC2CC2)c1`, 4.72%; for `CC(C)(C)OC(=O)C[C@@H]1C/C=C\C[C@@H](CC(=O)N[C@H](CO)Cc2ccccc2)C(=O)N2CCC[C@@H]2COC1=O`, 4.93%.
For `CN(CCO)c1ncnc2c1sc1nc(N3CCOCC3)c3c(c12)CCC3`, the inhibition was 13.9%.
For `O=C(CCl)N(c1ccccc1)c1ccccc1` the value was 5.65%; for `Cc1cc(C(=O)NNC(=O)C2CCCC2)c(C)o1`, 4.19%.
The value for `Cc1cnc(NC(=O)c2cccs2)s1` was 0.1%; that for `NC(=O)C[C@H](N)c1cn([C@@H](CC(N)=O)C(=O)N2CCNCC2)nn1` was -0.03%.
Consider `CN(CC1CCCN(CCc2ccc(Cl)cc2)C1)C(=O)C(=O)c1ccco1` (stereo unspecified), for which the inhibition was 6.85%.
The value for `Cc1ccn2cc(C(=O)N3CCN(c4cnn(-c5ccccc5)c(=O)c4Cl)CC3)nc2c1` was 2.32%; that for `O=C(NCc1ccccc1)NS(=O)(=O)c1ccccc1Cl` was 2.6%.
The value for `CCCCCCCCCCCCCCCC[N+](C)(C)CC` was 18.7%; that for `CCCCCCCCCCCCCCCC[N+](C)(C)CCl` was 15.1%; that for `COc1ccc(CNC(=O)C(C)N(Cc2ccco2)C(=O)c2snc(C(N)=O)c2N)cc1` (stereo unspecified) was -8.32%.
The value for `COc1ccc(C2CC(c3ccc4ccccc4c3)=NN2C(=O)CSc2ncccn2)cc1` (stereo unspecified) was 7.23%.
For `C=CCNCC(=O)N1N=C(c2ccc3ccccc3c2)CC1c1ccc(OC)cc1` (stereo unspecified), the inhibition was 6.55%.
Regarding `CN(C)CC1CCC/C(=C\c2ccc(OC(=O)c3ccc(Cl)cc3)cc2)C1=O` (stereo unspecified), the inhibition is 2.37%.
For `COc1ccc(CCNC(=O)CCOc2ccc(C(C)(C)C)cc2)cc1OC` the value was 3.35%; for `CC(=O)Nc1nnc(S(N)(=O)=O)s1`, 1.42%; for `Cc1nnc(NC(=O)c2ccco2)s1`, 4.57%.
The value for `CC(=O)Nc1nnc(C)s1` was 9.89%; that for `Cc1ccc(-c2nnc(NC(=O)c3ccco3)s2)cc1` was 6.39%.
The value for `CC(C)c1ccc(CNC(=O)C(=O)NCC2CCCO2)cc1` (stereo unspecified) was 14.8%; that for `Cc1cc(NS(=O)(=O)c2ccc(NC(=O)COc3ccccc3[N+](=O)[O-])cc2)no1` was 7.5%.
`CC1c2ccccc2SC(CCCN(C)C)c2ccccc21` (stereo unspecified): the inhibition is 5.84%.
The value for `CN(C)CCC1Sc2ccccc2Oc2ccccc21` (stereo unspecified) was 17.5%.
The value for `Cc1onc(-c2c(F)cccc2Cl)c1C(=O)NCc1cccs1` was 5.78%; that for `COc1ccc(S(=O)(=O)N(C)CC(=O)NCCC2=CCCCC2)cc1` was 4.26%; that for `O=[N+]([O-])c1ccc2oc(/C=C/c3ccc(O)cc3)nc2c1` was 13.2%.
For `O=c1[nH]c(/C=C\c2cccc(O)c2)nc(O)c1[N+](=O)[O-]` the value was 13.1%.
Consider `NS(=O)(=O)c1ccc(NC(=S)NNC(=O)c2ccc(Br)o2)cc1`, for which the inhibition is 4.44%.
The value for `COc1ccc(Cl)cc1NC(=O)CN(C)CC(=O)Nc1ccc(Br)cc1` was 3.57%; that for `O=C(NN1C(=O)/C(=C\c2cccnc2)SC1=S)c1ccco1` was 13.7%; that for `CCOc1ccc(NC(=O)CSc2nnc(C3CC3)n2C)cc1S(=O)(=O)N1CCCCC1` was 8.28%.
For `COc1ccccc1N1CCN(C(=O)c2ccncc2)CC1` the value was -0.56%; for `COc1ccccc1C(=O)N1CCN(C(=O)c2ccncc2)CC1`, 1.76%; for `COc1ccc(Br)cc1CN1CCN(C(=O)c2ccc(OC)c(OC)c2)CC1`, 21%.
Turning to `COc1ccc(OC)c(CN2CCN(C(=O)c3ccc(F)cc3)CC2)c1`, the inhibition is 25%.
The value for `CCCCOc1ccc(/C=C/C(=O)N(CC)CC(=O)Nc2ccc3c(c2)OCCO3)cc1OC` was 11.7%; that for `C/C(Cn1nc([N+](=O)[O-])cc1C)=N\NC(=O)COc1ccc(Cl)cc1Cl` was 6.26%.
For `Cc1ccccc1NC(=O)c1c(C)nn(-c2ccccc2)c1Cl` the value was 8.16%; for `O=C(CSc1ncccn1)NCC1CCCO1` (stereo unspecified), 4.06%; for `COc1cc(/C=N/Nc2nc3ccccc3[nH]c2=O)ccc1O`, 15.8%.
Regarding `COc1cc(/C=N\Nc2nc3ccccc3[nH]2)cc(OC)c1OC`, the inhibition was 29%.
The value for `COc1ccc(O)c(/C=N/Nc2nc3ccccc3[nH]2)c1` was 1.94%; that for `COc1cc(OC)c(OC)cc1/C=N/Nc1nc2ccccc2[nH]1` was 12.8%; that for `COc1ccc(NC(=O)c2c(C)nn(Cc3ccccc3)c2Cl)cc1S(=O)(=O)N1CCOCC1` was 2.08%.
For `Cc1ccc(S(=O)(=O)N2CCC(C(=O)OC(C)C(=O)N3CCOCC3)CC2)cc1` (stereo unspecified), the inhibition was 4.25%.
For the compound `CCc1ccc(NC(=O)c2n[nH]c(=O)c3ccccc23)cc1`, the inhibition is 2.23%.
The value for `COc1ccc(N2CCN(C(=O)CCN3C(=O)C4C5C=CC(C5)C4C3=O)CC2)cc1` (stereo unspecified) was 10.9%; that for `CCn1cc(CNC(=O)C2CCC(=O)N(CCc3cccc(F)c3)C2)cn1` (stereo unspecified) was 4.69%.
The value for `CCCNC(=O)COC(=O)C1CCN(S(=O)(=O)c2ccc3c(c2)OCCO3)CC1` was 2.29%; that for `O=C(CCCC(=O)NCC1CCCO1)NCC1CCCO1` (stereo unspecified) was 7.04%; that for `O=C(CSCSCC(=O)NCC1CCCO1)NCC1CCCO1` (stereo unspecified) was 9.35%.
Consider `COc1ccccc1CC(=O)NCC1CCCO1` (stereo unspecified), for which the inhibition was 14.3%.
For `O=C(CN1CCN(c2ccc(F)cc2)CC1)NCC1CCCO1` (stereo unspecified) the value was 12.3%; for `Cc1cccc(C(C)C)c1NC(=O)Cc1ccc(S(=O)(=O)N2CCOCC2)s1`, 6.93%.
